The source holds several records for some structures; these can differ, active in one and inactive in another. Activity calls are given as the source filed them. How the source made its calls: active means hit-call score of the fitted dose curve at least 0.9, where 1 is the maximum; inactive means score below 0.9.
How the values were obtained:
[1] = read-out: Matrix Metallopeptidase 1 (MMP1), MMP1 (gene 4312); assay: BSK_hDFCGF_MMP1: BioMAP Diversity Plus: hDFCGF Assay for Matrix Metallopeptidase 1 (MMP1) Biomarker Activity (AID 2283064); details: primary human foreskin fibroblasts; actives raise or lower the signal
In short: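 MMP1 levels quantified by ELISA 24 h after dosing human dermal fibroblast cultures, with parallel SRB total-protein staining for overt cytotoxicity. Data fitted in both directions against DMSO baseline.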

[2] = read-out: Plasminogen activator inhibitor-1 (PAI1), SERPINE1 (gene 5054); assay: BSK_hDFCGF_PAI1: BioMAP Diversity Plus: hDFCGF Assay for Plasminogen activator inhibitor-1 (PAI1) Biomarker Activity (AID 2283066); details: primary human foreskin fibroblasts; actives raise or lower the signal
In short: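 Fibroblasts from human foreskin were treated with test chemical. After 24 h, PAI-1 was measured by ELISA. Activity was fitted in both directions relative to DMSO.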

[3] = read-out: Intercellular Adhesion Molecule 1 (ICAM1), ICAM1 (gene 3383); assay: BSK_KF3CT_ICAM1: BioMAP Diversity Plus: KF3CT Assay for Intercellular Adhesion Molecule 1 (ICAM1) Biomarker Activity (AID 2283067); details: primary human keratinocytes with fibroblasts; actives raise or lower the signal
In short: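 Cell-surface ICAM-1 was measured by ELISA 24 h after dosing primary human skin keratinocytes co-cultured with fibroblasts. Parallel SRB staining tracked overt cytotoxicity. Gain or loss of signal was fitted relative to DMSO.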

[4] = read-out: Interferon-gamma inducible Protein 10 (IP10), CXCL10 (gene 3627); assay: BSK_KF3CT_IP10: BioMAP Diversity Plus: KF3CT Assay for Interferon-gamma inducible Protein 10 (IP10) Biomarker Activity (AID 2283068); details: primary human keratinocytes with fibroblasts; actives raise or lower the signal
In short: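 Human keratinocyte plus foreskin fibroblast primary co-culture exposed to test chemical for 24 h; IP-10 measured by ELISA. Concentration-response fitted bidirectionally against DMSO control as baseline.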

[5] = read-out: Interleukin-1 alpha (IL1a), IL1A (gene 3552); assay: BSK_KF3CT_IL1a: BioMAP Diversity Plus: KF3CT Assay for Interleukin-1 alpha (IL1a) Biomarker Activity (AID 2283070); details: primary human keratinocytes with fibroblasts; actives raise or lower the signal
In short: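 IL-1a was detected by ELISA 24 h after chemical treatment of a co-culture of human skin keratinocytes and foreskin fibroblasts. Gain or loss of signal was fitted against the DMSO baseline.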

[6] = read-out: TIMP metallopeptidase inhibitor 2 (TIMP2), TIMP2 (gene 7077); assay: BSK_KF3CT_TIMP2: BioMAP Diversity Plus: KF3CT Assay for TIMP metallopeptidase inhibitor 2 (TIMP2) Biomarker Activity (AID 2283071); details: primary human keratinocytes with fibroblasts; actives raise or lower the signal
In short: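 Chemicals were dosed onto human skin primary co-cultures of keratinocytes and foreskin fibroblasts, and TIMP-2 was measured by ELISA after 24 hours. Activity in either direction was fitted relative to DMSO.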

[7] = read-out: C-C motif chemokine 2 (Homo sapiens) (UniProt P13500); assay: BSK_KF3CT_MCP1: BioMAP Diversity Plus: KF3CT Assay for Monocyte Chemoattractant Protein 1 (MCP1/CCL2) Biomarker Activity (AID 2283073); details: primary human keratinocytes with fibroblasts; actives raise or lower the signal
In short: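 ELISA read-out of MCP-1, 24 h post-dose, in primary human skin keratinocytes co-cultured with fibroblasts. Parallel SRB staining monitors cytotoxicity; changes fitted both directions relative to DMSO.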

[8] = read-out: Matrix Metallopeptidase 9 (MMP9), MMP9 (gene 4318); assay: BSK_KF3CT_MMP9: BioMAP Diversity Plus: KF3CT Assay for Matrix Metallopeptidase 9 (MMP9) Biomarker Activity (AID 2283074); details: primary human keratinocytes with fibroblasts; actives raise or lower the signal;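 on AC50: MMP9 protein level quantified by ELISA in the co-culture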
In short: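 MMP-9 quantified by ELISA after 24 h chemical treatment of primary human skin keratinocyte/fibroblast co-cultures; gain or loss fitted against DMSO, with parallel SRB staining (0.1% SRB, 560 nm) for overt cytotoxicity.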

[9] = read-out: urokinase plasminogen activator (uPA), PLAU (gene 5328); assay: BSK_KF3CT_uPA: BioMAP Diversity Plus: KF3CT Assay for urokinase plasminogen activator (uPA) Biomarker Activity (AID 2283075); details: primary human keratinocytes with fibroblasts; actives raise or lower the signal
In short: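 ELISA read-out of uPA 24 h after dosing human skin keratinocytes co-cultured with foreskin fibroblasts. Signal change fitted both ways relative to DMSO; sulforhodamine B on parallel cultures marks overt cytotoxicity.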

CD40, CD40 (gene 958) = assay: BSK_LPS_CD40: BioMAP Diversity Plus: LPS Assay for CD40 Biomarker Activity (AID 2283076); details: primary human HUVEC with PBMC; actives raise or lower the signal
In short: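 In the LPS system of human endothelial cells with peripheral blood mononuclear cells, CD40 levels were read by ELISA 24 h post-treatment. Signal changes in either direction were fitted against the DMSO baseline, with parallel SRB protein staining.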

[10] = read-out: E-selectin (Homo sapiens) (UniProt P16581); assay: BSK_LPS_Eselectin: BioMAP Diversity Plus: LPS Assay for Eselectin Biomarker Activity (AID 2283077); details: primary human HUVEC with PBMC; actives raise or lower the signal
In short: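 E-selectin ELISA on LPS-stimulated endothelial cell/PBMC co-cultures, read 24 h post-treatment; gains and losses fitted against DMSO. Parallel SRB staining (0.1% SRB after 10% TCA fixation, 560 nm) flags overt cytotoxicity.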

[11] = read-out: Interleukin-8 (IL8), CXCL8 (gene 3576); assay: BSK_LPS_IL8: BioMAP Diversity Plus: LPS Assay for Interleukin-8 (IL8) Biomarker Activity (AID 2283078); details: primary human HUVEC with PBMC; actives raise or lower the signal
In short: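 ELISA read-out of IL-8 after 24 h chemical treatment of LPS-activated endothelial/PBMC human primary co-cultures. Changes either up or down relative to DMSO; overt cytotoxicity checked by sulforhodamine B staining in parallel wells.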

[12] = BSK_LPS_SRB: Viability Assessment in the BioMAP Diversity Plus: LPS Assay (AID 2283079); details: primary human HUVEC with PBMC;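 further: total protein by sulforhodamine B absorbance as a cytotoxicity measure; measured one day after compound addition; fitted in both directions against DMSO so loss or gain of signal counts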
In short: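 SRB viability endpoint: cells fixed with 10% TCA, stained with 0.1% SRB, read at 560 nm, 24 h post-dose. HUVEC/PBMC co-culture; signal change in either direction scored relative to DMSO.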

[13] = read-out: Interleukin-1 alpha (IL1a), IL1A (gene 3552); assay: BSK_LPS_IL1a: BioMAP Diversity Plus: LPS Assay for Interleukin-1 alpha (IL1a) Biomarker Activity (AID 2283080); details: primary human HUVEC with PBMC; actives raise or lower the signal
In short: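 Readout is IL-1a level by ELISA, 24 h post-dose, fitted as gain or loss relative to DMSO. System: LPS-activated human primary co-culture of vascular endothelium and peripheral blood mononuclear cells, with parallel SRB total-protein cytotoxicity.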

[14] = read-out: Monocyte Chemoattractant Protein-1 (MCP1), CCL2 (gene 6347); assay: BSK_LPS_MCP1: BioMAP Diversity Plus: LPS Assay for Monocyte Chemoattractant Protein-1 (MCP1) Biomarker Activity (AID 2283081); details: primary human HUVEC with PBMC; actives raise or lower the signal;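 on AC50: secreted MCP-1 protein quantified by ELISA in culture supernatant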
In short: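 Secreted MCP-1 read by ELISA at 24 h post-dosing in an LPS-activated co-culture of endothelial cells with peripheral blood mononuclear cells. Fits run in both directions, DMSO as baseline; parallel SRB staining tracks overt cytotoxicity.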

[15] = BSK_LPS_PGE2: BioMAP Diversity Plus: LPS Assay for Prostaglandin E2 (PGE2) Biomarker Activity (AID 2283082); details: primary human HUVEC with PBMC; actives raise or lower the signal;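 on AC50: secreted prostaglandin E2 measured by ELISA in LPS-stimulated co-culture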
In short: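 Compounds were added to the LPS co-culture of endothelium and PBMC, and PGE2 was measured by ELISA after 24 h. Responses in either direction were fitted with DMSO as baseline.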

[16] = read-out: Macrophage colony-stimulating factor (MCSF), CSF1 (gene 1435); assay: BSK_LPS_MCSF: BioMAP Diversity Plus: LPS Assay for Macrophage colony-stimulating factor (MCSF) Biomarker Activity (AID 2283083); details: primary human HUVEC with PBMC; actives raise or lower the signal
In short: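 Bidirectional fitting against DMSO was applied to M-CSF levels read by ELISA at 24 h post-dose. The system pairs human umbilical vein endothelium with peripheral blood mononuclear cells; parallel SRB staining tracked cytotoxicity.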

[17] = read-out: Transforming growth factor beta 1 (TGFb1), TGFB1 (gene 7040); assay: BSK_KF3CT_TGFb1: BioMAP Diversity Plus: KF3CT Assay for Transforming growth factor beta 1 (TGFb1) Biomarker Activity (AID 2283072); details: primary human keratinocytes with fibroblasts; actives raise or lower the signal
In short: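 KF3CT co-culture (keratinocytes + fibroblasts), 24 h exposure → TGF-b1 ELISA → bidirectional fit, DMSO = baseline. Parallel SRB total-protein staining (0.1% SRB, 10% TCA fixation, 560 nm) for cytotoxicity.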

[18] = BSK_KF3CT_SRB: Viability Assessment in the BioMAP Diversity Plus: KF3CT Assay (AID 2283069); details: primary human keratinocytes with fibroblasts;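 further: total protein by sulforhodamine B staining as a cytotoxicity measure; read 24 h after compound addition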
In short: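 Cytotoxicity was gauged by SRB staining (0.1% SRB, 10% TCA fixation, 560 nm) of parallel cultures at 24 h. The cells were primary human skin keratinocytes co-cultured with fibroblasts, and activity was fitted in both directions against DMSO.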

Measured: AC50

Chain of E-selectin (Homo sapiens) (P16581 whole entry, looked up): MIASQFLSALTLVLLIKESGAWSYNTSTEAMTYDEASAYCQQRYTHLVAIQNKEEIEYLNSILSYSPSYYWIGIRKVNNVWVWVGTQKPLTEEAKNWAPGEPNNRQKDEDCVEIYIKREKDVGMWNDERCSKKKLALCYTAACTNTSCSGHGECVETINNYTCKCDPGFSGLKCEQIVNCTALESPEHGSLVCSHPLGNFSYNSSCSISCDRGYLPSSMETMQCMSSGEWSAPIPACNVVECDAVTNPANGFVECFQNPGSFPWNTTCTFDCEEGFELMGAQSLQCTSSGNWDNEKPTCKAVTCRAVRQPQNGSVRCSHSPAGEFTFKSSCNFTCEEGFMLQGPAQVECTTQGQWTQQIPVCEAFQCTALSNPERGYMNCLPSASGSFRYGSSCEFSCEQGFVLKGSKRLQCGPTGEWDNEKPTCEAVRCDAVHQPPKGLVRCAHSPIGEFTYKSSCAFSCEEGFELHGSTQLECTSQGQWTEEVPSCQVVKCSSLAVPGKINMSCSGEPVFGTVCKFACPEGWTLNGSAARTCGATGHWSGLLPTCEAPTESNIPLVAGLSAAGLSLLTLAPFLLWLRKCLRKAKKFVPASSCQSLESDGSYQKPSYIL

O=C(O)C(F)(F)OC(F)(F)C(F)(F)OC(F)(F)F
inactive: [1] | [2] | [3] | [4] | [5] | [6] | [7] | [8] | [9] | CD40, CD40 (gene 958) | [10] | [11] | [12] | [13] | [14] | [15] | [16]
active: [5] 47.7 µM

O=P(OCC(Br)CBr)(OCC(Br)CBr)OCC(Br)CBr (stereo unspecified)
active: [4] 26.2 µM | [8] 21.1 µM
not listed: [2] | [3] | [18]
inactive: all other assays above

CCCCC(CC)COC(=O)c1c(Br)c(Br)c(Br)c(Br)c1C(=O)OCC(CC)CCCC (stereo unspecified)
not listed: [2]
inactive: all other assays above

COP(=O)(CCC(=O)NCO)OC
not listed: [2] | [17] | [18]
inactive: all other assays above

c1ccc2c(c1)sc1ccccc12
active: [15] 0.596 µM
not listed: [2] | [18]
inactive: all other assays above

CCCCN(CCCC)N=O
not listed: [3] | [18]
inactive: all other assays above

CCN(CC)c1ccccc1
not listed: [2] | [3] | [18]
inactive: all other assays above

O=C(O)C1C(C(=O)O)C2(Cl)C(Cl)=C(Cl)C1(Cl)C2(Cl)Cl (stereo unspecified)
not listed: [3] | [18]
inactive: all other assays above

CCCN(CCC)c1c([N+](=O)[O-])cc(C(C)C)cc1[N+](=O)[O-]
active: [8] 14.6 µM | CD40, CD40 (gene 958) 31 µM | [10] 30.8 µM | [11] 31.9 µM | [12] 31.2 µM | [13] 31.5 µM | [14] 31.3 µM | [16] 26.2 µM
not listed: [2]
inactive: all other assays above

c1nc[nH]n1
not listed: [2] | [3] | [18]
inactive: all other assays above

O=C(O)C(F)(F)C(F)(F)C(=O)O
not listed: [2] | [17]
inactive: all other assays above

FC(F)(F)C(F)(C(F)(F)F)C(F)(F)C(F)(F)CC1CO1 (stereo unspecified)
not listed: [2] | [3] | [17]
inactive: all other assays above

Cc1cccc(N)c1
not listed: [2] | [7]
inactive: all other assays above

Cc1ccc(N)cc1N
not listed: [2] | [3]
inactive: all other assays above
